According to the supplement of paper PMC11732987, “Enantioselective OTUD7B fragment discovery through chemoproteomics screening and high-throughput optimisation” (Communications Chemistry, 2025):

Legend:
Assay in all cases: log2 ratio of Biotin-Ahx-Ub-VS probe labelling (fragment/DMSO); higher = less target engagement (more negative = stronger competition), active = hit call of the paper (q ≤ 0.05, log2 ratio ≤ -1)
Details in all cases: compound concentration: 200 uM; treatment time: 3 h
USP34 = USP34 (UniProt Q70CQ2)
Procedure, shortened: (§1)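 HEK293T lysate in Tris/CHAPS/IGEPAL buffer with protease inhibitors (495 µg per sample) was given fragment at 200 µM or vehicle for 3 h, in triplicate. It then received Biotin-Ahx-Ub-VS at 0.5 µM final for 1 h. Labelled DUBs were NeutrAvidin-enriched, digested with LysC and trypsin, and run by diaPASEF LC-MS/MS. Values are average log2 fragment/vehicle ratios by unpaired t-test on global-median-normalised Spectronaut quantities of proteins with ≥2 unique peptides.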

USP36 = molecular target: T1, USP36 (UniProt Q9P275)
T1 sequence (whole entry): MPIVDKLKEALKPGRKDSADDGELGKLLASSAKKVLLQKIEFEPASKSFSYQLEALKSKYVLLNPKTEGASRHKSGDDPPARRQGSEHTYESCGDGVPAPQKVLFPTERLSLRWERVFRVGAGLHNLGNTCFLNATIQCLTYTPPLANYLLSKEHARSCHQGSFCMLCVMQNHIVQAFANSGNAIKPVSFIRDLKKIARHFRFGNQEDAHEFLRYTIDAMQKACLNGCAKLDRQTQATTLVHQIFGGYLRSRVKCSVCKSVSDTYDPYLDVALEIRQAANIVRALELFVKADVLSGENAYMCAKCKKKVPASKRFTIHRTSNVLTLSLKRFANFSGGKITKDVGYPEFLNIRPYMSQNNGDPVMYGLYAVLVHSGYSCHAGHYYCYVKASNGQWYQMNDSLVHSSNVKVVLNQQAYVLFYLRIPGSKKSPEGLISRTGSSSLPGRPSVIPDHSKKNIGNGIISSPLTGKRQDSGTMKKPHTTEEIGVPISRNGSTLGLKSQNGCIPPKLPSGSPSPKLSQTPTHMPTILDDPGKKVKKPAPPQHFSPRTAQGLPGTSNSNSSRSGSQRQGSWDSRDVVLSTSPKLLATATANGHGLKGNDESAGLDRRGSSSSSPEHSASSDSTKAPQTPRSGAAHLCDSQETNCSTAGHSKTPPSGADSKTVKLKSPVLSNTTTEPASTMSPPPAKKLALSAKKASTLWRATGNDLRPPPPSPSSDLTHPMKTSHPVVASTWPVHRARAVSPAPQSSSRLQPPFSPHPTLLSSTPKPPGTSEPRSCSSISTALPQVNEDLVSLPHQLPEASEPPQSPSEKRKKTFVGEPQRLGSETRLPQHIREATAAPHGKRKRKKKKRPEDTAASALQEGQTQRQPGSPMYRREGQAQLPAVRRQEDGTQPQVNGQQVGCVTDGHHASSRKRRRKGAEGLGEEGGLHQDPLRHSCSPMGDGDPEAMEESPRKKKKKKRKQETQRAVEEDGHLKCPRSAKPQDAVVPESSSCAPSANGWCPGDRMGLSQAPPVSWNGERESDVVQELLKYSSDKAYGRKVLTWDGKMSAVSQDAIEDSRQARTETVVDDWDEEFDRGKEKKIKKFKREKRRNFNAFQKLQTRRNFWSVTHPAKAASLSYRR
Procedure, shortened: as §1

USP38 = molecular target: T2, USP38 (UniProt Q8NB14)
T2 sequence (whole entry): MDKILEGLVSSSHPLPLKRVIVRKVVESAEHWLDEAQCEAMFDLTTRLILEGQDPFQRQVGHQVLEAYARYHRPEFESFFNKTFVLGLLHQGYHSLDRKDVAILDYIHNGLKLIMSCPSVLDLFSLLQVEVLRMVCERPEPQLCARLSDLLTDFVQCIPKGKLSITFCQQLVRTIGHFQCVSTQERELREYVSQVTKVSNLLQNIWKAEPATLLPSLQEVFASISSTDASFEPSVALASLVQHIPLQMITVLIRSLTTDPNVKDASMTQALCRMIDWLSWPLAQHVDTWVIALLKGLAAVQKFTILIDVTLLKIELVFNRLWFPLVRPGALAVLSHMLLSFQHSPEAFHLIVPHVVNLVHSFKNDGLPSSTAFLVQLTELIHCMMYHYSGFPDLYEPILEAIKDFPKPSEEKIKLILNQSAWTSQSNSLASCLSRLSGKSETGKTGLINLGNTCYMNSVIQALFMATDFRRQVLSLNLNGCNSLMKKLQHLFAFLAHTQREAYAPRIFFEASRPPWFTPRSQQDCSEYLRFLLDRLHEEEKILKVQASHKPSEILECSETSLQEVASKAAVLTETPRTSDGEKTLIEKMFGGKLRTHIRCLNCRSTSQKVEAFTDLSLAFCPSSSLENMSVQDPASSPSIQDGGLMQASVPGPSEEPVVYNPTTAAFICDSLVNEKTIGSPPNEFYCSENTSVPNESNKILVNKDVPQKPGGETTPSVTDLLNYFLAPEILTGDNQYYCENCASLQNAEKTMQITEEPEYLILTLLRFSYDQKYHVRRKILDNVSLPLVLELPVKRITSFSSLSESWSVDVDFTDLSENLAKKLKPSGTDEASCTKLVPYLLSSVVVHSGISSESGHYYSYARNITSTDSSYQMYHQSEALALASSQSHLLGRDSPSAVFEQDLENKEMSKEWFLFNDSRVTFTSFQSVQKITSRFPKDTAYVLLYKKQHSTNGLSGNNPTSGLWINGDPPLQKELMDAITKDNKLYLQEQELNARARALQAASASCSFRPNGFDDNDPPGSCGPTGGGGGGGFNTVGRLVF
Procedure, shortened: as §1

USP39 = molecular target: T3, USP39 (UniProt Q53GS9)
T3 sequence (whole entry): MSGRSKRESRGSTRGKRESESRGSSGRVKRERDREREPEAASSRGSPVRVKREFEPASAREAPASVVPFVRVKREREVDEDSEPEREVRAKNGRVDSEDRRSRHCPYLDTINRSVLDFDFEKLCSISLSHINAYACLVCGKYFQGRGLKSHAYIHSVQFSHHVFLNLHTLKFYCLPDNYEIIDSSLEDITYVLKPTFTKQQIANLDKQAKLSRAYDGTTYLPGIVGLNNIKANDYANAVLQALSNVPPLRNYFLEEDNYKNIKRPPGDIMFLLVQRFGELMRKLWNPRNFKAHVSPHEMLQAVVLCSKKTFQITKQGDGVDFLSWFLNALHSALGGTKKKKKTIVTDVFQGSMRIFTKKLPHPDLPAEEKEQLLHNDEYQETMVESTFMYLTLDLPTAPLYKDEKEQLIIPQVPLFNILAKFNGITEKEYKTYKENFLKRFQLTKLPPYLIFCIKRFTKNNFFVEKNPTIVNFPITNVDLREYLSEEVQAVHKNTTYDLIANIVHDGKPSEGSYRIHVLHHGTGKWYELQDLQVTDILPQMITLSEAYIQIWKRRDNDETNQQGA
Procedure, shortened: as §1

USP4 = molecular target: T4, USP4 (UniProt Q13107)
T4 sequence (whole entry): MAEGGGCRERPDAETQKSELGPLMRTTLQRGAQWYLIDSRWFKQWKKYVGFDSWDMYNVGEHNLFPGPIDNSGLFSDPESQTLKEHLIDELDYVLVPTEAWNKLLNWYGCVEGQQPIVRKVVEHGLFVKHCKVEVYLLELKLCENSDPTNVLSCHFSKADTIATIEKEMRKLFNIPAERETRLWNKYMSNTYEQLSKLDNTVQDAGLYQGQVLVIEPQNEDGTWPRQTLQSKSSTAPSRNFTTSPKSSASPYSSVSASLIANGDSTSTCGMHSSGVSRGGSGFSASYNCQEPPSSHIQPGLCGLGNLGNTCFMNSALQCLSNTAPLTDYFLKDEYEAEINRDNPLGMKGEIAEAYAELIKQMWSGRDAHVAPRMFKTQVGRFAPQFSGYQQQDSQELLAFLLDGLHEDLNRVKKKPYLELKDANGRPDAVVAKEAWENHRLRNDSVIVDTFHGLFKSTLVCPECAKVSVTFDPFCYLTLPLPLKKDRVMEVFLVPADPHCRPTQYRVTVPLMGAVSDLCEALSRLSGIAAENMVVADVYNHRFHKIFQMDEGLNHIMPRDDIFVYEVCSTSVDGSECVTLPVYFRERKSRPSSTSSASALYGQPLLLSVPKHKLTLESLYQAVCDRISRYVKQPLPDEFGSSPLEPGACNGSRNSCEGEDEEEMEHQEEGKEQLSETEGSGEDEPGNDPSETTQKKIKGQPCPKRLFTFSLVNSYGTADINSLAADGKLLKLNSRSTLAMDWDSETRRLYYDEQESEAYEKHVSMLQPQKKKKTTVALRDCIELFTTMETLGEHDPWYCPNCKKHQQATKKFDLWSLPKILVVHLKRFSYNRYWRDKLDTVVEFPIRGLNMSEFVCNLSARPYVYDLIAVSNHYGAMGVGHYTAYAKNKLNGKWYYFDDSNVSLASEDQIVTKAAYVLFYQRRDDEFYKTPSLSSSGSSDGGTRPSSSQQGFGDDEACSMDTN
Procedure, shortened: as §1

Measured: log2 ratio of Biotin-Ahx-Ub-VS probe labelling

Sequence of USP34 (Q70CQ2 whole entry, the tested form may be a part): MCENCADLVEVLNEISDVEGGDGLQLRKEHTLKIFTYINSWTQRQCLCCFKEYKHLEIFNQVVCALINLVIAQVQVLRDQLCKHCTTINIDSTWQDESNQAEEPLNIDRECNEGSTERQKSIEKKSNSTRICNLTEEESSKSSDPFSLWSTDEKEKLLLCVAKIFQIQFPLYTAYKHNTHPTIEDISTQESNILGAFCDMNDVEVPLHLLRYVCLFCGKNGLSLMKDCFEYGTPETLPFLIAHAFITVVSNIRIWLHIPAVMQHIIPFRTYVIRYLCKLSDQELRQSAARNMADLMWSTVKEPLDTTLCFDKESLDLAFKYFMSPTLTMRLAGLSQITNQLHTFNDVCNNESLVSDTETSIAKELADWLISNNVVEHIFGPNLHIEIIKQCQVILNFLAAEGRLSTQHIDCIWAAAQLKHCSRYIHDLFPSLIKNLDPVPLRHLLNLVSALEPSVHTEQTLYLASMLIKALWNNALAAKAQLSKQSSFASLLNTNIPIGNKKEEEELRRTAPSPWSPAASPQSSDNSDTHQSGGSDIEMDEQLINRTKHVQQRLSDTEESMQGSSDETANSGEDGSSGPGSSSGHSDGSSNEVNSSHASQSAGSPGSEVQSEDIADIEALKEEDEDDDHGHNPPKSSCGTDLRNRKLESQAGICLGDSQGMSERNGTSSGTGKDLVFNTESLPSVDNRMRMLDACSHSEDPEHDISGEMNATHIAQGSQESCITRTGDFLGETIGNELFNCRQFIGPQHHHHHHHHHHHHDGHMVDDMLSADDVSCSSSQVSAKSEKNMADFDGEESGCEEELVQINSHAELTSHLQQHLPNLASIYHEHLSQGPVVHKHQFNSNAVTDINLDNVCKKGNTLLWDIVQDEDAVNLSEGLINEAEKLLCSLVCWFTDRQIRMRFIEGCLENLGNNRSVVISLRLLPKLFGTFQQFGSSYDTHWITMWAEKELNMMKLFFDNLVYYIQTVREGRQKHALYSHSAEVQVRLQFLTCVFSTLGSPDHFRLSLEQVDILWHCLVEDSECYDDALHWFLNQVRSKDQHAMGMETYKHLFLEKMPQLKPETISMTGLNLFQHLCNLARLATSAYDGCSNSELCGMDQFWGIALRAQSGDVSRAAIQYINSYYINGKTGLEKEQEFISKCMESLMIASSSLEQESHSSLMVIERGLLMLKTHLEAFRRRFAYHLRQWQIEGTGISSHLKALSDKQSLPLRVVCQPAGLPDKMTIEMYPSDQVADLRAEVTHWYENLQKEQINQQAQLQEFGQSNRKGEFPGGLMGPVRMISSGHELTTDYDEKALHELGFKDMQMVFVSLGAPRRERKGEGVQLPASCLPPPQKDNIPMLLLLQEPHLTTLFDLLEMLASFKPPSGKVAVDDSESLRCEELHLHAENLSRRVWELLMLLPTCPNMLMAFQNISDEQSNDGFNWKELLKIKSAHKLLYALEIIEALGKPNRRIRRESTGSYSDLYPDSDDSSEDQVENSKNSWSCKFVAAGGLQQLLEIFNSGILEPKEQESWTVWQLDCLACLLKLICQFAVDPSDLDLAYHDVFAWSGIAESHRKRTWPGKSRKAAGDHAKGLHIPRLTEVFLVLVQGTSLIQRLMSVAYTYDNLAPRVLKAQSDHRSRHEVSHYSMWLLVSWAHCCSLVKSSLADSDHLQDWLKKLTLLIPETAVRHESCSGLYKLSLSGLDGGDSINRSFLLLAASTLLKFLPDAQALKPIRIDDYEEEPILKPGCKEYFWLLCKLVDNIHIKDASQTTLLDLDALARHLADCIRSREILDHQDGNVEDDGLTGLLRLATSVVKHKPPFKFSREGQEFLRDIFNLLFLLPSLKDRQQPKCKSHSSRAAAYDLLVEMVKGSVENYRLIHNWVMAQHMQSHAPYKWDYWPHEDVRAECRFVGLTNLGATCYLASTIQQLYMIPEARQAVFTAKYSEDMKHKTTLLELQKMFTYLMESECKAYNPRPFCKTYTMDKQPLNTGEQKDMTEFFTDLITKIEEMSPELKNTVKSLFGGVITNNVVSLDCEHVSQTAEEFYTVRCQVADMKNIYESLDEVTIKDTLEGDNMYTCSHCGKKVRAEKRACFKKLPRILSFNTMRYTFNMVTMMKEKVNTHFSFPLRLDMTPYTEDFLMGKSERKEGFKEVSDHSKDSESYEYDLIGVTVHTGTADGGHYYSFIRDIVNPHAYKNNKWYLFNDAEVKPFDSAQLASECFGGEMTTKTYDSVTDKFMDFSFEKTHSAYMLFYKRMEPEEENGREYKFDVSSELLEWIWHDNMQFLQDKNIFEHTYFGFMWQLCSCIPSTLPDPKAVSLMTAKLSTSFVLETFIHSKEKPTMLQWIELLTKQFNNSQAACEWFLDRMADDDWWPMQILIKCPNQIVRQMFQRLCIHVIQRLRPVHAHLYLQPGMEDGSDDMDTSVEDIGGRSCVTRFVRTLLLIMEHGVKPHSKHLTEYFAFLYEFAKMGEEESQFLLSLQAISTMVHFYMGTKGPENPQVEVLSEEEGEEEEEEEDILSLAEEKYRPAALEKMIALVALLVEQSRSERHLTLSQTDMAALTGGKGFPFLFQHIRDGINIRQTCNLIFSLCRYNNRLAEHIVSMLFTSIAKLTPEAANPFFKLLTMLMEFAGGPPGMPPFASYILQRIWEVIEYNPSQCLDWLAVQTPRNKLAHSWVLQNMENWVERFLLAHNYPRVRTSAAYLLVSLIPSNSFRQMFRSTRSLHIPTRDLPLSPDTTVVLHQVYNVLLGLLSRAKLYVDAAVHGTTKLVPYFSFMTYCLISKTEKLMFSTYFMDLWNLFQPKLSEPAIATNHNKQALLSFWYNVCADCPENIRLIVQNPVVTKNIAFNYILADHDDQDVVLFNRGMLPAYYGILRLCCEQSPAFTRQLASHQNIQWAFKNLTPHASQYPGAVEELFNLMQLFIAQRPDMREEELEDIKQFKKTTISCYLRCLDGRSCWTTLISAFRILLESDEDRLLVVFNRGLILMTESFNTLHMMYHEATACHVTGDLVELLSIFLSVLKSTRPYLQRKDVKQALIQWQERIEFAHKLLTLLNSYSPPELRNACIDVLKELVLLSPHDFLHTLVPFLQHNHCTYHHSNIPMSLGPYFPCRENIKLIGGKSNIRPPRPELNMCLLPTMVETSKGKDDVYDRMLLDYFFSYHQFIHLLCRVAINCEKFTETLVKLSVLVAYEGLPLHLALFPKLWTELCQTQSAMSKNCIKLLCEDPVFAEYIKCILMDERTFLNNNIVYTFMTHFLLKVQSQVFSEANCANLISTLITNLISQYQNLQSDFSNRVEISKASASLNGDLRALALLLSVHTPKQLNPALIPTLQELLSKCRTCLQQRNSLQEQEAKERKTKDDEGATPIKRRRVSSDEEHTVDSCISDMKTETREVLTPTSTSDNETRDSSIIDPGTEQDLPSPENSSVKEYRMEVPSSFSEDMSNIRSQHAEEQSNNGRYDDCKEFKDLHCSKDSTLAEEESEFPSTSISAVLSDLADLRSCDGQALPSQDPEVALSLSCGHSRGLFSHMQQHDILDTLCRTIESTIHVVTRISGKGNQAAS

Cc1ccc(C(=O)NCCNC(=O)CCl)cc1
inactive: USP34 -0.0636 | USP36 0.0541 | USP38 -0.00607 | USP39 -0.0936 | USP4 -0.258
